Consider 53 compounds from PubChem BioAssay AID651800 (The Scripps Research Institute Molecular Screening Center, 2012).

Screen size: about 360,000 compounds; about 1,300 (0.36%) were called active. This excerpt belongs to a sample that is enriched for actives. A number with no mark means an inactive call. No stated cut-off is given here; in the data, active means inhibition above about 19%; inactive means the rest.

As usually defined, the inhibition is the relative decrease from the control value, in per cent.

In the assay the test system is T-cell receptor (TCR). The assay can be described thus: inhibitors of human TCR-CD3 interaction, primary screen, biochemical, fluorescence, TAMRA-labeled TCR probe (AID 651800).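 Further: recombinant mutant TCR 2C K166C tagged with TAMRA read by polarization; 0% = receptor in buffer alone and 100% = receptor with positive control.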 The settings on record: at 9.4 µM, hits give high values.
Regarding `CC(=O)N/N=C(\C)c1ccc(Br)cc1Br`, the inhibition was 2.37%. To `Cc1ccc(C(=O)NNC(=O)c2ccncc2)cc1S(=O)(=O)N1CCCCC1` belongs -4.33%. In the case of `O=S1(=O)c2c(cccc2N2CCCC2)O[C@H](COCc2ccccc2)CN1C1CC1`, the inhibition is 19.3% (active). For `Cc1cc2c(nc1C)CCCN2C` the value was -1.06%; for `O=C(CCNC(=O)c1ccccc1Cl)NN=Cc1ccco1`, -5.52%. To `Cc1cc(Br)cn2c(Cc3ccccc3C(F)(F)F)c(-c3ccc(C#N)cc3)nc12` belongs 4.41%; to `O=C(NCc1ccccc1)[C@@H]1CCCN1C(=O)[C@H]1CCCN1C(=O)c1cccc(Cl)c1`, 5.36%; to `CCN(CC(=O)Nc1ccc2c(c1)OCO2)S(=O)(=O)c1ccccc1`, -7.59%. For `COCCOC(=O)c1sc(=S)n(CCOC)c1N` the value was 38.1% (active).

On to `Cc1ccccc1NCC(=O)N/N=C\c1ccc([N+](=O)[O-])s1`, for which the inhibition was 21.7% (active). Turning to `COC(=O)[C@H](CC(C)C)NS(=O)(=O)c1c(F)cccc1F`, the inhibition is -1.84%. Consider `C[C@@H]1CN([C@H](C)CO)C(=O)CCCn2cc(nn2)CO[C@H]1CN(C)C(=O)Nc1ccc(N2CCCCC2)cc1`, for which the inhibition was -4.6%. For `COC(=O)C1=C(C)N(Cc2ccc(C(F)(F)F)cc2)C(=NCc2ccccc2)NC1c1ccccc1C(F)(F)F` (stereo not drawn) the value was -1.22%; for `O=C(NCc1ccccc1)[C@@H]1CCCN1C(=O)[C@@H](NS(=O)(=O)c1ccc(F)cc1F)C1CCCCC1`, -7.08%.

Consider `COc1ccc(C2(CNC(=O)Cc3ccc(OC)c(OC)c3)CCCC2)cc1`, for which the inhibition is 8.2%. To `Cc1cc2occ(CC(=O)NNC(=O)c3ccccc3F)c2cc1C` belongs 2.71%. For `CCOc1[nH]n(-c2ccc(Cl)cc2)c(=O)c1C=Nc1ccc(O)cc1` the value was 28% (active). For `C=CCN=C1NC(c2ccccc2)C(C(=O)OC)=C(C)N1Cc1ccc(C(F)(F)F)cc1` (stereo not drawn) the value was -2.66%; for `C=CC1=C(C(=O)O)N2C(=O)[C@@H](NC(=O)/C(=N\OCC(=O)O)c3csc(N)n3)[C@H]2SC1`, 4.98%; for `O=C1CCCCC1C(=O)c1ccccc1` (stereo not drawn), -0.19%.

For the compound `O=S1(=O)c2c(cccc2N2CCCCC2)O[C@H](COCc2ccccc2)CN1C1CC1`, the inhibition is 2.48%. To `O=c1c2ccccc2c(-c2ccccc2)nn1-c1ccccn1` belongs 26.3% (active); to `CC(C)CC1NC(=O)c2cc(Cl)ccc2-n2c1nc1ccccc1c2=O` (stereo not drawn), 3.77%; to `COc1ccccc1Cc1c(-c2ccc(F)cc2)nc2ccc(C)cn12`, -1.71%. With `CCCCn1c(=S)[nH]c2cc(S(=O)(=O)N3CCCCC3)ccc21`, the inhibition was 1.03%. For `C[C@@H](CN1C2=NC[C@@H](Cc3ccccc3)N2C[C@H]1Cc1ccc(O)cc1)NC(=O)CCC1CCCCC1` the value was -8.44%; for `COC(=O)Cc1nnn2c1[C@H](C)[C@H](c1ccccc1Br)OCC2`, -3.6%.

Take `O=C(C(=O)N1CCC(CNS(=O)(=O)Cc2ccccc2)CC1)c1cc2ccccc2o1`: the inhibition is -2.01%.

For the compound `COC(=O)C1=C(C)N(Cc2cccc(C(F)(F)F)c2)C(=NCc2ccccc2)NC1c1ccccc1C(F)(F)F` (stereo not drawn), the inhibition is 2.13%. As to `NCCN1CCN2C(=O)CN(C(=O)c3ccccc3)CC12` (stereo not drawn), the inhibition was -1.77%. In the case of `O=C(N/N=C/c1ccoc1)c1ccc(Cl)cc1Cl`, the inhibition is 2.14%.

Turning to `CCN(CC)c1ccc(C(=O)N/N=C(\C)c2cccc(OC)c2)cc1`, the inhibition is 6.48%. As for `CN(NC(=O)c1ccccc1F)c1nc(C(F)(F)F)nc2ccccc12`, the inhibition is 27.9% (active). `CC(C)C[C@H](NC(=O)CC1CCCC1)C(=O)N1CCC[C@H]1C(=O)NCc1ccccc1`: the inhibition was -0.62%. To `Nc1ncnc2c1ncn2[C@@H]1O[C@H](C(=O)N[C@@H](CCc2ccccc2)C(=O)NCC(=O)N2CCOCC2)[C@@H](O)[C@H]1O` belongs 10.8%; to `O=C(N/N=C/c1ccco1)c1ccc(C(=O)N/N=C/c2ccco2)o1`, 21.8% (active); to `O=C1[C@@H](c2ccccc2)[C@@H](c2ccccc2)N1c1ccccc1`, 4.73%. To `C#CCN([C@@H](C)C(=O)OCC)S(=O)(=O)c1ccc(Br)cc1F` belongs 1.93%; to `COc1ccc(-c2ccccc2C2Cc3nnccc3CN2C(=O)Nc2ccccc2)cc1` (stereo not drawn), -1.6%. For `O=C(NNC(=O)c1cc(S(=O)(=O)N2CCCCC2)ccc1Cl)c1ccccc1O` the value was 16.6%; for `C=C1c2c(Cl)ccc(O)c2C(O)=C2C(=O)[C@]3(O)C(O)=C(C(N)=O)C(=O)[C@@H](N(C)C)[C@@H]3[C@@H](O)C12` (stereo partly drawn), 33.5% (active).

On to `COc1ccccc1CCC(=O)NNC(=O)c1ccncc1`, for which the inhibition is 1.16%. For `O=C(CCNC(=O)c1ccccc1)NN=Cc1ccc(Br)o1` the value was 21.9% (active). To `COc1ccc(SSc2ccc(OC)cc2C(=O)O)c(C(=O)O)c1` belongs 5.64%; to `COc1ccc(NS(=O)(=O)c2cc(NC(=O)C3CCCCC3)ccc2N2CCOCC2)cc1`, 0.76%. For `CC(=O)N(C)c1ccc(NC(=O)Nc2cccc3ccccc23)cc1` the value was -3.94%; for `O=C(O)c1ccc(-n2nc(-c3ccccc3)c3ccccc3c2=O)cc1`, -0.55%.

Regarding `CNS(=O)(=O)c1ccc2c(c1)[nH]c(=S)n2C`, the inhibition is 45.4% (active). To `O=C(NNC(=S)Nc1ccc(Br)cc1Cl)c1ccco1` belongs 0.36%. To `CCN1C(=O)N[C@@H]2C[C@H](C(=O)N3CCCC3)[C@H](C)[C@H](c3ccccc3)C[C@@H]21` belongs 2.71%. For `COc1ccccc1C(=O)NNC(=O)c1ccc(NC(=O)c2ccccc2)cc1` the value was 37.3% (active).

As to `C[C@@H](NC(=O)OC(C)(C)C)c1nnc(S(=O)(=O)Cc2ccccc2)o1`, the inhibition was 6.57%. As to `COC(=O)C1=C(C)N(Cc2ccccc2C(F)(F)F)C(=NCc2ccc(C(F)(F)F)cc2)NC1c1ccc(F)cc1` (stereo not drawn), the inhibition is 10.2%.
